# Assay results reported in PubChem BioAssay (EPA / NIEHS).
# “And” between values parts separate entries of the source, which are not always exact repeats. Identical values can stand only once. Results filed as inconclusive are left out. The source made the active and inactive calls. Rule for the calls, unless noted: active = hit-call score of the fitted dose curve at least 0.9, where 1 is the maximum; inactive = score below 0.9.
# What was measured:
# [1] = ATG_ERE_CIS: Attagene CIS-FACTORIAL HepG2 Assay for Estrogen Response Element (ERE) (AID 2282940); details: HepG2 ERE cis-reporter, Attagene RNA transcript; actives raise or lower the signal
# Outline: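 HepG2 cells transiently transfected with multiplexed cis-element reporter units, measuring endogenous transcription factor activity; ERE reporter mRNA quantified after 24 h exposure by RT-PCR, fluorescent labelling, HpaI digestion and capillary electrophoresis. Bidirectional change versus DMSO.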
# [2] = molecular target: Peroxisome proliferator-activated receptor gamma (Homo sapiens) (UniProt P37231); assay: OT_PPARg_PPARgSRC1_0480: Odyssey Thera (OT) 8-hour Protein-Complementation Assay for Peroxisome Proliferator-activated Receptor Gamma / SRC-1 Co-activator (AID 2283387; active = hit-call score of the fitted dose curve at least 0.9, where 1 is the maximum;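 note: nuclear to cytoplasmic split Venus YFP fluorescence ratio reporting PPARg SRC-1 interaction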)
# Outline: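 HEK293T transiently transfected with PPARg and SRC-1 fused to Venus YFP fragments, compounds 8 h at 37C. Fixed, Draq5-stained cells imaged; nuclear/cytoplasmic 488 nm fluorescence ratio over at least 350 cells per image; gain fitted versus DMSO.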
# [3] = molecular target: Peroxisome proliferator-activated receptor gamma (Homo sapiens) (UniProt P37231); assay: OT_PPARg_PPARgSRC1_1440: Odyssey Thera (OT) 24-hour Protein-Complementation Assay for Peroxisome Proliferator-activated Receptor Gamma/ SRC-1 Co-activator (AID 2283388; active = hit-call score of the fitted dose curve at least 0.9, where 1 is the maximum)
# Outline: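 Protein-fragment complementation between PPARg and coactivator SRC-1 was measured by fluorescence imaging in transiently transfected HEK293T cells after 24 h treatment. Signal was quantified as N/C ratio in the 488 nm channel, with DMSO as negative control.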
# [4] = read-out: Vascular endothelial growth factor receptor 2 (Homo sapiens) (UniProt P35968); assay: BSK_4H_VEGFRII: BioMAP Diversity Plus: 4H Assay for Vascular endothelial growth factor receptor 2 (VEGFR2) Biomarker Activity (AID 2283031); details: primary human endothelial cells (HUVEC); actives raise or lower the signal;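 for AC50: cell-surface VEGFR2 protein level quantified by ELISA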
# Outline: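 ELISA read-out of VEGFRII in primary human umbilical vein endothelium, taken 24 h after chemical treatment. Responses are expressed relative to DMSO, with bidirectional fitting.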
# [5] = read-out: Transforming growth factor beta 1 (TGFb1), TGFB1 (gene 7040); assay: BSK_BE3C_TGFb1: BioMAP Diversity Plus: BE3C Assay for Transforming growth factor beta 1 (TGFb1) Biomarker Activity (AID 2283036;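 note: TGF-b1 protein level measured by ELISA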); details: primary human bronchial epithelial cells; actives raise or lower the signal
# Outline: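 In this human primary bronchial epithelial system, an ELISA quantified TGF-b1 one day after dosing. Endpoint changes in either direction were fitted relative to DMSO.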
# [6] = read-out: Low-density lipoprotein receptor (LDLR), LDLR (gene 3949); assay: BSK_CASM3C_LDLR: BioMAP Diversity Plus: CASM3C Assay for Low-density lipoprotein receptor (LDLR) Biomarker Activity (AID 2283045); details: primary human coronary artery smooth muscle cells; actives raise or lower the signal;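 note: LDLR protein level on the cell surface quantified by ELISA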
# [7] = read-out: C-C motif chemokine 2 (Homo sapiens) (UniProt P13500); assay: BSK_KF3CT_MCP1: BioMAP Diversity Plus: KF3CT Assay for Monocyte Chemoattractant Protein 1 (MCP1/CCL2) Biomarker Activity (AID 2283073); details: primary human keratinocytes with fibroblasts; actives raise or lower the signal
# Outline: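 ELISA readout of MCP-1 after 24 h chemical dosing of a human skin primary co-culture of keratinocytes and foreskin fibroblasts. Activity was fitted in both directions against DMSO.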
# [8] = read-out: E-selectin (Homo sapiens) (UniProt P16581); assay: BSK_LPS_Eselectin: BioMAP Diversity Plus: LPS Assay for Eselectin Biomarker Activity (AID 2283077); details: primary human HUVEC with PBMC; actives raise or lower the signal
# Outline: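 Primary human vascular co-culture (endothelium plus PBMC) was dosed with chemical, then E-selectin quantified by ELISA at 24 h. Endpoint values derive from bidirectional curve fitting relative to DMSO.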
# [9] = read-out: Macrophage colony-stimulating factor (MCSF), CSF1 (gene 1435); assay: BSK_LPS_MCSF: BioMAP Diversity Plus: LPS Assay for Macrophage colony-stimulating factor (MCSF) Biomarker Activity (AID 2283083); details: primary human HUVEC with PBMC; actives raise or lower the signal
# Outline: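 ELISA readout of M-CSF after 24 h compound exposure in a human endothelial/PBMC co-culture. Activity, in either direction, is fitted relative to DMSO vehicle.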
# [10] = read-out: Tissue Factor, F3 (gene 2152); assay: BSK_LPS_TissueFactor: BioMAP Diversity Plus: LPS Assay for Tissue Factor Biomarker Activity (AID 2283084); details: primary human HUVEC with PBMC; actives raise or lower the signal
# Outline: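 ELISA signal for cell-surface Tissue Factor (CD142) was read 24 h after compound dosing of an LPS-stimulated human endothelial–PBMC primary co-culture. Gain or loss of signal was scored relative to DMSO.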
# [11] = read-out: Tumor necrosis factor (Homo sapiens) (UniProt P01375); assay: BSK_LPS_TNFa: BioMAP Diversity Plus: LPS Assay for Tumour Necrosis Factor alpha (TNFa) Biomarker Activity (AID 2283085); details: primary human HUVEC with PBMC; actives raise or lower the signal
# Outline: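 Primary human vascular co-culture of HUVEC and PBMC; TNFa ELISA 24 h after treatment, analysed as increase or decrease relative to DMSO control.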
# [12] = read-out: Vascular cell adhesion molecule 1 (VCAM1), VCAM1 (gene 7412); assay: BSK_LPS_VCAM1: BioMAP Diversity Plus: LPS Assay for Vascular cell adhesion molecule 1 (VCAM1) Biomarker Activity (AID 2283086); details: primary human HUVEC with PBMC; actives raise or lower the signal
# Outline: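 Primary human vascular co-culture (umbilical vein endothelium plus PBMC) stimulated with LPS received chemical; 24 h later VCAM-1 was read by ELISA. Overt cytotoxicity was assessed by sulforhodamine B staining of parallel cultures at the same time point.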
# CD40, CD40 (gene 958) = assay: BSK_SAg_CD40: BioMAP Diversity Plus: SAg Assay for CD40 Biomarker Activity (AID 2283088); details: primary human HUVEC with PBMC; actives raise or lower the signal
# Outline: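 Compounds were dosed onto a human primary endothelial–PBMC co-culture, and after 24 h CD40 was quantified by ELISA using a fluorescence signal. Activity in either direction was fitted relative to DMSO.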
# [13] = read-out: Monocyte Chemoattractant Protein-1 (MCP1), CCL2 (gene 6347); assay: BSK_SAg_MCP1: BioMAP Diversity Plus: SAg Assay for Monocyte Chemoattractant Protein-1 (MCP1) Biomarker Activity (AID 2283090); details: primary human HUVEC with PBMC; actives raise or lower the signal
# Outline: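 MCP-1 levels in the endothelial–PBMC SAg co-culture were quantified by ELISA at 24 h post-dosing; both increases and decreases versus DMSO scored. Cytotoxicity monitored by SRB total protein in parallel cultures.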
# [14] = read-out: Monokine induced gamma interferon (MIG), CXCL9 (gene 4283); assay: BSK_SAg_MIG: BioMAP Diversity Plus: SAg Assay for Monokine induced gamma interferon (MIG) Biomarker Activity (AID 2283092); details: primary human HUVEC with PBMC; actives raise or lower the signal
# Outline: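 HUVEC plus human PBMC co-culture, chemicals dosed and MIG (CXCL9) quantified by ELISA at 24 h. Bidirectional curve fitting against DMSO as negative control and baseline, so both gain and loss of signal count as activity.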
# [15] = read-out: Interleukin-8 (IL8), CXCL8 (gene 3576); assay: BSK_SAg_IL8: BioMAP Diversity Plus: SAg Assay for Interleukin-8 (IL8) Biomarker Activity (AID 2283094); details: primary human HUVEC with PBMC; actives raise or lower the signal
# Outline: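 In this co-culture of human umbilical vein endothelium with peripheral blood mononuclear cells, IL-8 is assayed by ELISA at 24 h. DMSO serves as baseline for bidirectional curve fitting.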
# [16] = BSK_SAg_Proliferation: Cell Proliferation Assessment in the BioMAP Diversity Plus: SAg Assay (AID 2283095); details: primary human HUVEC with PBMC;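 note: relative cell number as total protein by SRB absorbance in sub-confluent culture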
# Outline: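 Readout is SRB-stained protein (560 nm) in a primary human HUVEC and PBMC co-culture; sub-confluent cultures are read at 96 h. Activity is fitted bidirectionally using DMSO as baseline.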
# [17] = BSK_SAg_SRB: Viability Assessment in the BioMAP Diversity Plus: SAg Assay (AID 2283096); details: primary human HUVEC with PBMC;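 note: cells read one day after compound addition; hits may be either gain or loss of signal compared with DMSO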
# Outline: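 Total protein by sulforhodamine B staining, 24 h after dosing, in HUVEC–PBMC co-culture; DMSO-referenced bidirectional fitting.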
# [18] = molecular target: Bile acid receptor (Homo sapiens) (UniProt Q96RI1); assay: ATG_FXR_TRANS: Attagene TRANS-FACTORIAL HepG2 Assay for Farnesoid X Receptor (FXR) (AID 2282979; active = hit-call score of the fitted dose curve at least 0.9, where 1 is the maximum;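 note: hits raise reporter mRNA above DMSO so AC50 marks FXR activation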); details: HepG2 Attagene TRANS FXR-GAL4 reporter transcription
# Outline: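 Transient transfection of HepG2 with multiplexed GAL4-UAS reporter units; exogenous FXR-GAL4 chimera. Dose 24 h → TriZol RNA → oligo(dT) RT → PCR, 6-FAM primer extension, HpaI cut → CE. Gain vs DMSO.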
# Chain of Peroxisome proliferator-activated receptor gamma (Homo sapiens) (P37231 whole entry, looked up, the tested form may be a part): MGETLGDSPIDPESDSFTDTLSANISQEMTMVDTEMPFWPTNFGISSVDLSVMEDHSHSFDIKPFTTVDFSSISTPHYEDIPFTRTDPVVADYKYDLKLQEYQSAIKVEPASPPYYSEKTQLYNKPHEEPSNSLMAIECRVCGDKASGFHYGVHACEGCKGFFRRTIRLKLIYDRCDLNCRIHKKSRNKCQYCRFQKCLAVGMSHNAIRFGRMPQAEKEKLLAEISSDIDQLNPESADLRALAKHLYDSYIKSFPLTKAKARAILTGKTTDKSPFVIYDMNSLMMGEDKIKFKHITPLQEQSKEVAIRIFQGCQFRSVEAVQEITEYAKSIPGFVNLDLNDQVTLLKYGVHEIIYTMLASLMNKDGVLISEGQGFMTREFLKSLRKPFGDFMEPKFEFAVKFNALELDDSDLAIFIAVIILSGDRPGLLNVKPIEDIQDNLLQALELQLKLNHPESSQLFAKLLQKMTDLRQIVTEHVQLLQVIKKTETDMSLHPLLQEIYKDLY
# Chain of Tumor necrosis factor (Homo sapiens) (P01375 whole entry, looked up): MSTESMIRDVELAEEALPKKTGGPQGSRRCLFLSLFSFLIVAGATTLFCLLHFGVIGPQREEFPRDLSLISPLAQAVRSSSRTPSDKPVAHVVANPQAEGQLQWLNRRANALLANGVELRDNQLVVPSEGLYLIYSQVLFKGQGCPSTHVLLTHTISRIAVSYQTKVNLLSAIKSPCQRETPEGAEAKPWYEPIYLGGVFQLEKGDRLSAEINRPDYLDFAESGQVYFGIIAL
# Chain of Bile acid receptor (Homo sapiens) (Q96RI1 whole entry, looked up, the tested form may be a part): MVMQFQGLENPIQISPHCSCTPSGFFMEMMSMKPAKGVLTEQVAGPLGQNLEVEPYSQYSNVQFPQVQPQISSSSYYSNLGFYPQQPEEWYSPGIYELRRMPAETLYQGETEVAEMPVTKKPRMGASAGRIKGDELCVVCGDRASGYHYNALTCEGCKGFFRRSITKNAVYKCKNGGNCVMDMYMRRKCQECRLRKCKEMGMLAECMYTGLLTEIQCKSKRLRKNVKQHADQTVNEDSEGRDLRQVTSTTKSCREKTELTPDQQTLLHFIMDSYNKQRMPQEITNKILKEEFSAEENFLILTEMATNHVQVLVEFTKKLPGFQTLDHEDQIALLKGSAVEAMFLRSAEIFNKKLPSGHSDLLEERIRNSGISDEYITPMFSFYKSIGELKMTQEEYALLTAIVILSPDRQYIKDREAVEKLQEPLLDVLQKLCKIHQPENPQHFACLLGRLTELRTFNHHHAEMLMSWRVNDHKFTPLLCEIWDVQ
# Chain of E-selectin (Homo sapiens) (P16581 whole entry, looked up): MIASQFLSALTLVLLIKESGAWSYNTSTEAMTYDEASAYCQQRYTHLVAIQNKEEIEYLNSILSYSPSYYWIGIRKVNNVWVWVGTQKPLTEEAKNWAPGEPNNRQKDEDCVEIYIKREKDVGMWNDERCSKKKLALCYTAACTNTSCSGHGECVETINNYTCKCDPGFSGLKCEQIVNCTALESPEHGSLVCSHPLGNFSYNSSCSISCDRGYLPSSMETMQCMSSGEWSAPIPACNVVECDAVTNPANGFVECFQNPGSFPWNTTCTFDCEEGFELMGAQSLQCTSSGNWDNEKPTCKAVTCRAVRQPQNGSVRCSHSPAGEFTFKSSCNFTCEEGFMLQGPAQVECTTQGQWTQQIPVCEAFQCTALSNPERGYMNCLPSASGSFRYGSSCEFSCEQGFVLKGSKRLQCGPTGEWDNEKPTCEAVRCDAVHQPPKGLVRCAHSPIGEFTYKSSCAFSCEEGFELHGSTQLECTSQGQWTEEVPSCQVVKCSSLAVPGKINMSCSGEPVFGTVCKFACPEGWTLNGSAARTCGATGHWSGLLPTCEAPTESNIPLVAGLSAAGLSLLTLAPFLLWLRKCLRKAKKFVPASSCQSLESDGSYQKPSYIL
smiles,measurement,setting,value
c1ccc(P(c2ccccc2)c2ccccc2)cc1,AC50,[1],23.5 µM (active)
same,outcome,[2],inactive
same,outcome,[3],inactive
C[N+](C)(C)CC(=O)O,outcome,[1],inactive
N#CCCCCC#N,outcome,[4],inactive
same,outcome,[5],inactive
same,outcome,[6],inactive
same,outcome,[7],inactive
same,outcome,[8],inactive
same,outcome,[9],inactive
same,outcome,[10],inactive
same,outcome,[11],inactive
same,outcome,[12],inactive
same,outcome,"CD40, CD40 (gene 958)",inactive
same,outcome,[13],inactive
same,outcome,[14],inactive
same,outcome,[15],inactive
same,outcome,[16],inactive
same,outcome,[17],inactive
same,outcome,[2],inactive
same,outcome,[3],inactive
CC(C)COP(=O)(OCC(C)C)OCC(C)C,outcome,[18],inactive
same,outcome,[4],inactive
same,outcome,[5],inactive
same,outcome,[6],inactive
same,outcome,[7],inactive
same,outcome,[8],inactive
same,outcome,[9],inactive
same,outcome,[10],inactive
same,outcome,[11],inactive
same,outcome,[12],inactive
same,outcome,"CD40, CD40 (gene 958)",inactive
same,outcome,[13],inactive
same,outcome,[14],inactive
same,outcome,[15],inactive
same,outcome,[16],inactive
same,outcome,[17],inactive
CCOP(=O)(OCC)OCC,outcome,[2],inactive
same,outcome,[3],inactive
Oc1ccc(C2(c3ccc(O)cc3)c3ccccc3-c3ccccc32)cc1,outcome,[1],inactive
same,outcome,[18],inactive
same,AC50,[4],33.9 µM (active) and 35.7 µM (active)
same,AC50,[6],29.5 µM (active) and 28.9 µM (active)
same,AC50,[7],5.75 µM (active) and 6.7 µM (active)
same,AC50,[8],31.6 µM (active) and 33.9 µM (active)
same,AC50,[9],33.9 µM (active) and 33.6 µM (active)
same,AC50,[10],32 µM (active) and 29.5 µM (active)
same,AC50,[11],30.9 µM (active) and 36.3 µM (active)
same,AC50,[12],15.9 µM (active) and 22 µM (active)
same,AC50,"CD40, CD40 (gene 958)",11.7 µM (active) and 12.5 µM (active)
same,AC50,[13],11.8 µM (active) and 11.2 µM (active)
same,AC50,[14],12.4 µM (active) and 11.5 µM (active)
same,AC50,[15],8.55 µM (active) and 9.2 µM (active)
same,AC50,[16],9.89 µM (active) and 9.81 µM (active)
same,AC50,[17],15.9 µM (active) and 15.6 µM (active)
CC(=O)c1cc2c(cc1C)C(C)(C)C(C)CC2(C)C (stereo not given),outcome,[18],inactive
same,outcome,[2],inactive
same,outcome,[3],inactive
Oc1cc(Cl)ccc1Cl,outcome,[4],inactive
same,outcome,[5],inactive
same,outcome,[6],inactive
same,outcome,[7],inactive
same,outcome,[8],inactive
same,outcome,[9],inactive
same,outcome,[10],inactive
same,outcome,[11],inactive
same,outcome,[12],inactive
same,outcome,"CD40, CD40 (gene 958)",inactive
same,outcome,[13],inactive
same,outcome,[14],inactive
same,outcome,[15],inactive
same,outcome,[16],inactive
same,outcome,[17],inactive
same,outcome,[2],inactive
same,outcome,[3],inactive
